Laboratory results taken from the supplement of paper PMC3334620.
In all, about 33,000 sequences were measured (“E-score (-0.5 to 0.5)”: median about -0.016, highest 2% from about 0.3 on). The full list was thinned out, with the highest values kept by preference.

Molecular target: T1, Yer184c (UniProt P39961)
T1 sequence: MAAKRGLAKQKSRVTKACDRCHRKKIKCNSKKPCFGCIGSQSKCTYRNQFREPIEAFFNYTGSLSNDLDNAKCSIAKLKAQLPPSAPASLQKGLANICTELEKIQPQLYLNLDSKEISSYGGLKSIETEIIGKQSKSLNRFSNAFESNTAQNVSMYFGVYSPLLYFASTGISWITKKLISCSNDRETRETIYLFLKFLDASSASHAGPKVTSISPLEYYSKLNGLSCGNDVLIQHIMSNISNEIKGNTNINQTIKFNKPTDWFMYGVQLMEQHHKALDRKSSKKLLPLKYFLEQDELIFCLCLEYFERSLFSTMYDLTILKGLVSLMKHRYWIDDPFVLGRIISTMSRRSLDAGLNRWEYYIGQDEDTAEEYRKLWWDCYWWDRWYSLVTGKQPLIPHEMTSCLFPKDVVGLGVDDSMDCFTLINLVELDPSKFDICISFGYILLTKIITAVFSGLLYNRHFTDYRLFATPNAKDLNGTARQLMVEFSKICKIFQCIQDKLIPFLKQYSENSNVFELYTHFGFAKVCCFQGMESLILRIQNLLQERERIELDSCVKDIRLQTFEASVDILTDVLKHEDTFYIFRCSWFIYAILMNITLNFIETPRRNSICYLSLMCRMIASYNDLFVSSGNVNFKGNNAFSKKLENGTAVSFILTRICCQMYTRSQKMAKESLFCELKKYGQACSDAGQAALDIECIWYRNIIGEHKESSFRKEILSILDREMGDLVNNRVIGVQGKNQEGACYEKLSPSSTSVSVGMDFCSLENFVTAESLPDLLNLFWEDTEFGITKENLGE
Assay: PBM E-score (8-mer binding enrichment) (E-score (-0.5 to 0.5)); higher = stronger / more preferred TF binding
Details: protein concentration: 100 nM; construct: GST-full length
In short: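 Using PURExpress in vitro transcription/translation, GST-tagged yeast transcription factors were made in full-length or DNA-binding-domain form. These were applied at about 100-200 nM to double-stranded universal all-10-mer Agilent arrays, and bound protein was detected with fluorescent anti-GST. Scans were normalised with masliner before the Universal PBM Analysis Suite assigned E-scores to ungapped eight-base words pooled with their reverse complements.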

Row | Sequence | PBM E-score
1 | ACAAGTAG | -0.201
2 | ACGGATGC | 0.203
3 | ACGTTAGT | -0.0893
4 | CTAATATA | 0.118
5 | ACACCGGA | 0.246
6 | CCTATACG | -0.267
7 | CTAAACGC | 0.0164
8 | CATTCGAG | -0.0644
9 | ATACCCGA | 0.111
10 | ATTTCCAG | 0.0278
11 | AACTGCTC | -0.0494
12 | GATCCAAA | 0.196
13 | GAAGTACA | 0.0369
14 | CGAATTTC | 0.276
15 | CACGGCAA | 0.199
16 | GGCCGAGA | 0.348
17 | TAAAATTA | 0.341
18 | GATTGCCA | -0.0755
19 | GGCATACC | -0.214
20 | AGAAATTC | 0.077
21 | ACCTCACT | -0.0518
22 | ACCGGAAC | 0.398

Row | Sequence | PBM E-score
23 | AATATCCC | -0.0444
24 | CGGCTAAA | 0.327
25 | CCTGAGTC | -0.0246
26 | CAGGATAG | 0.0949
27 | ATGCCCCG | -0.139
28 | GGACCGAC | 0.12
29 | CTACATAG | 0.0225
30 | ACCTAGTC | -0.244
31 | GATTGGGA | -0.133
32 | AGGCTGAT | -0.161
33 | AACCGGTT | 0.359
34 | AAGCCGAT | 0.356
35 | GAACCGGC | 0.18
36 | AACCGGCA | 0.238
37 | TGGATAAA | 0.18
38 | CGCCCGCA | -0.0897
39 | AACAACGG | 0.175
40 | GTGCAGAA | 0.0359
41 | CCGGATTA | 0.352
42 | AGCAGCAT | -0.206
43 | CCTCGGAG | 0.277
44 | ACGGGAAA | 0.159

Row | Sequence | PBM E-score
45 | CTGGGTTA | -0.115
46 | TATTAATA | -0.00461
47 | GTCTCGGA | 0.227
48 | ATTCCGGG | 0.356
49 | TGGGTCAA | -0.147
50 | AATACCGC | 0.0781
51 | CCAGCTAA | -0.204
52 | ATCGTGGC | -0.101
53 | CCGCCGAC | 0.109
54 | AATATTCA | 0.037
55 | AACATCGA | 0.0284
56 | AGTTGACA | 0.0221
57 | CGGAAGCC | 0.211
58 | AATCGGCA | 0.289
59 | CTATTAAA | 0.21
60 | GTCGAGAA | -0.0535
61 | TAATCTGA | -0.00734
62 | ATTCCCAC | -0.171
63 | CTTGTTTC | 0.0564
64 | CCGAATGA | 0.321
65 | CCGGATGC | 0.331
66 | AACGGTTA | 0.0289

Row | Sequence | PBM E-score
67 | GTCGGCGA | 0.134
68 | GGAGGGCC | -0.308
69 | ATATTTCG | 0.318
70 | ACGTCGCT | -0.239
71 | CCAGCGGG | 0.134
72 | ATCCGGAC | 0.322
73 | CTTGGTGA | -0.0525
74 | ACCCGGAA | 0.346
75 | CTCGGAAA | 0.289
76 | ATTTATCA | 0.258
77 | CCGGCTAG | 0.277
78 | ACGGTTGA | -0.0221
79 | GCGGACCA | 0.243
80 | ACTGGGCA | -0.199
81 | CATATATA | 0.28
82 | GGCGATTA | 0.0843
83 | AAACCCGG | 0.337
84 | CGGAATTC | 0.277
85 | ATTTCTCC | 0.122
86 | CCCATTCC | -0.258
87 | CGGCATGA | 0.313
88 | AAACCGGC | 0.313

Row | Sequence | PBM E-score
89 | ACTGGCGG | -0.0142
90 | CGGAGTAA | 0.313
91 | GTCCCCGA | -0.142
92 | ACCGGAAG | 0.279
93 | CACGGATA | 0.332
94 | GCCCGAGA | 0.24
95 | AGATTCCC | -0.0681
96 | AATGCCAT | 0.055
97 | GCGAATAA | 0.0477
98 | ATCCACTG | -0.143
99 | AAGCGCCT | -0.14
100 | GCTGTTAC | -0.0967
101 | ACGGCTCG | 0.21
102 | TCGAGACA | -0.0512
103 | AGATTCCG | 0.338
104 | GTAAGCGA | 0.00236
105 | CCCGGCAA | 0.335
106 | GCTCAAGC | -0.0698
107 | CTATATCC | -0.119
108 | CGCGGATA | 0.317
109 | CTTCGGAC | 0.325
110 | CCGCCGTA | 0.075
